Screens deposited in PubChem by National Center for Advancing Translational Sciences (NCATS).
KB-3-1 tox – kills parental KB-3-1 adenocarcinoma cells; KB-3-1 viability, CellTiter-Glo ATP luminescence, 72 h; Potency, µM (titrated, usually from 46.1 µM), hits mostly cytotoxic; actives 1.4% (n = 400,000); AID 1347075; also: nearly all actives have a fitted effect of over 60% in size
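Viability of parental KB-3-1 cells, measured by CellTiter-Glo luminescence, followed a 72 h incubation at 37 °C with pinned compounds in phenol-red-free DMEM containing 10% FBS.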
HT1080 IDH1KD tx – kills HT-1080 cells with IDH1 knockdown; actives 2% (n = 360,000); AID 686971; HT-1080 IDH1 knockdown viability, ATP luminescence, 48 h; Potency, µM (highest dose often 46.1 µM), most hits filed as cytotoxic
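Cytotoxicity counter-line: IDH1KD HT-1080, 48 h, CellTiter-Glo. Curves classed by r2, magnitude and activity.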
TDP1 cell CPT – DT40-hTDP1 cell growth loss with CPT; chicken DT40 Tdp1-/-;hTDP1 cells + 20 nM CPT, ATP luminescence, 48 h; Potency, µM (top dose mostly 46.2 µM), actives largely listed as inhibitors; actives 12% (n = 420,000); also: nearly all actives have a fitted effect of over 55% in size
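Chicken DT40 Tdp1-/- cells stably complemented with human TDP1 were seeded at 400 cells/well in medium containing 20 nM camptothecin, exposed to pin-transferred compounds, and grown at 37 °C for at least 48 hr. Viability was read as ATP luminescence.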
KB-V1 MDR tox – KB-V1 MDR subline cytotoxicity; actives 3.4% (n = 400,000); KB-V1 MDR cells viability, CellTiter-Glo, 72 h; AID 1347076; Potency, µM (series often up to 46.1 µM), most hits filed as cytotoxic; also: nearly all actives have a fitted effect of over 60% in size
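Readout: CellTiter-Glo luminescence, 10 min after addition. Cells: KB-V1 MDR subline, 72 h at 37 degrees C with compound. Analysis: corrected, normalized data fitted to concentration-effect curves.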
HT1080NT lethal – kills 2HG-producing HT-1080-NT fibrosarcoma cells | HT-1080-NT fibrosarcoma viability, CellTiter-Glo ATP luminescence, 48 h | Potency, µM (titrated, usually from 46.1 µM), usual class: cytotoxic | AID 686970 | actives 1.6% (n = 360,000);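 also: NT is the 2HG producing partner of a matched IDH1 knockdown line; nearly all actives have a fitted effect of over 55% in size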
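750 cells/well, RPMI + 5% FBS; 2 h settle, compound pin-transfer, 48 h at 37 degrees C. CellTiter-Glo 10 min RT, luminescence. Normalized to DMSO and media-only wells.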
DT40 TDP1 no CPT – qHTS for Inhibitors of human tyrosyl-DNA phosphodiesterase 1 (TDP1): qHTS in cells in absence of CPT; actives 15% (n = 420,000); Potency, µM (doses to about 46.2 µM), hits mostly inhibitors; DT40 Tdp1-/- hTDP1 cells, no CPT, ATP luminescence, 48 h; AID 686978, 2013; also: nearly all actives have a fitted effect of over 55% in size
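Camptothecin absent (DMSO only). Human TDP1-complemented DT40 knockout cells, 400 cells/well, 37 °C for minimum 48 hr; ATP measured via CellTiter-Glo, 30 min dark incubation, luminescence.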
A number is an active result; – = inactive; ? = inconclusive; · = no result shown; [ ] = remark or other dose. A selection: hits, their analogues and other compounds. The true share with any hit is near 19%. Calls follow the shape of the dose curve; as a rule, active = well fitted curve in the direction sought with a large enough effect; inconclusive = small, poorly fitted or top-dose-only effect, or another doubt; inactive = no such curve, though single readings can be large; an effect the other way counts as inactive or inconclusive.

SMILES	KB-3-1 tox	HT1080 IDH1KD tx	TDP1 cell CPT	KB-V1 MDR tox	HT1080NT lethal	DT40 TDP1 no CPT
CC(C)Oc1ccc2ccccc2c1CNC[C@H]1O[C@@H](n2ccc(N)nc2=O)[C@H](O)[C@@H]1O	–	–	–	–	–	–
O=S(=O)(Nc1ccc(-c2ccc3nncn3n2)cc1)c1cccs1	–	–	–	–	–	–
O=C(CCCOc1ccc(Cl)cc1Cl)N/N=C/c1ccccc1O	–	?	5.2µM	–	?	5.2µM
Cc1ccc(C(=O)C(NC(=O)c2ccco2)N2CCOCC2)cc1 (stereo not drawn)	–	–	–	–	–	–
O/N=C1/CCc2cccc3cccc1c23	–	–	–	–	–	–
COC(=O)c1c(-c2ccc(C(C)(C)C)cc2)csc1NC(=O)C1C2CCC(O2)C1C(=O)O (stereo not drawn)	–	–	?	–	–	?
CCOC(=O)N1CCN(CC(O)c2c[nH]c3ccccc23)CC1 (stereo not drawn)	?	–	?	–	–	–
COc1ccc(CN(Cc2ccco2)C(=O)c2ccccc2F)cc1	·	·	16µM	·	·	16µM
Cc1ccc(CN=C(N)Nc2nc(C)cc(C)n2)cc1	2.6µM	7.3µM	6.5µM	–	7.3µM	3.3µM
CCOC(=O)C1=C(C)Nc2ccccc2N=C1NC(=O)c1oc2ccccc2c1COC	–	–	21µM	?	–	16µM
COC(=O)c1ccc(C(=O)OC)c(NC(=O)CN(C)Cc2ccccc2)c1	–	–	–	–	–	16µM
COc1ccc(OCCSc2nc3ccccc3c(=O)[nH]2)cc1	–	–	?	–	–	?
CCc1ccccc1N(CC(=O)NC(C)(C)C)C(=O)CCC(=O)Nc1ccccn1	–	–	–	–	–	–
O=C(NCCN1CCC(n2c(=O)[nH]c3ccccc32)CC1)c1ccc(Cl)cc1Cl	–	?	?	?	?	?
Cc1cccc(-n2ncc3c(NCCCO)ncnc32)c1	–	–	–	–	–	–
Cc1nn(C(=O)c2cccc(F)c2)c(C)c1S(=O)(=O)N1CCCCCC1	–	·	–	–	·	–
Fc1ccccc1C1c2cccn2CCN1C(=S)Nc1cccc(Br)c1 (stereo not drawn)	–	–	–	–	–	–
COC(=O)c1cc(CSc2nc3ccccc3[nH]2)oc1C	21µM	–	15µM	2.9µM	–	23µM
COc1ccc(CNC(=O)C(=O)NCC(c2ccco2)S(=O)(=O)c2cccs2)cc1 (stereo not drawn)	–	·	–	–	·	?
N#C/C(=C(/O)c1cccc(F)c1)c1nc2ccccc2s1	5.8µM	–	21µM	2.9µM	–	12µM
CCc1ccc(C(O)c2ncc(-c3ccc(C(F)(F)F)cc3)[nH]2)cc1 (stereo not drawn)	–	–	?	–	–	?
COc1ccc(C2=NOC(Cn3c(Cc4ccc(Cl)cc4)nc4c3c(=O)n(C)c(=O)n4C)C2)cc1 (stereo not drawn)	–	–	26µM	?	–	23µM
CCc1cccc(CC)c1NC(=O)CCS(=O)(=O)c1ccc(Br)s1	–	·	–	–	·	–
O=C(c1cccc(C(=O)N(c2ccccn2)C2CCCCC2)c1)N(c1ccccn1)C1CCCCC1	–	–	12µM	–	–	9.2µM
O=C(C1CCCCN1S(=O)(=O)c1ccccc1)N1CCCCC1 (stereo not drawn)	–	–	?	?	–	16.4µM
SMILES	KB-3-1 tox	HT1080 IDH1KD tx	TDP1 cell CPT	KB-V1 MDR tox	HT1080NT lethal	DT40 TDP1 no CPT
COc1ccc(CCNC(=O)c2cc(-c3ccc(C)cc3)nc3n[nH]c(-c4ccc(F)cc4)c23)cc1OC	–	·	–	–	·	–
CCN1C(=O)CC(c2ccccc2)N(C2CCCC2)c2nc(Nc3ccc(C(=O)NC4CCN(C)CC4)cc3OC)ncc21 (stereo not drawn)	18µM	23µM	?	?	?	?
Cc1cc(-c2nc3ncccc3o2)ccc1NC(=O)c1ccc([N+](=O)[O-])o1	–	–	–	–	–	–
Cc1cccc(CCNC(=O)C2CCC(=O)N(Cc3ccccc3F)C2)n1 (stereo not drawn)	–	–	–	–	–	–
CCOc1ccc(NC(=O)NC23CC4CC(CC(C4)C2)C3)cc1	–	–	21µM	–	–	23µM
COc1cccc(NC(=O)C2(C)CCN2Cc2ccc3ccccc3c2)c1 (stereo not drawn)	–	?	?	–	?	?
Cn1cc(CC(=O)NC2CCCCC2)c2ccccc21	–	–	–	–	–	–
Cc1ccc2oc(C(=O)Nc3c(C(=O)Nc4cccc(Cl)c4)oc4ccccc34)cc(=O)c2c1	?	·	–	–	·	–
COC(=O)c1ccc(N=c2sc(C(=O)OC)cc(=O)n2C)cc1	–	–	21µM	?	–	26µM
Cn1c(-c2ccc(F)cc2)cnc1NCc1ccccc1F	–	–	–	–	–	23µM
O=C(C1CCC(Cn2c(=O)c3sccc3n(Cc3ccc(F)cc3)c2=O)CC1)N1CCOCC1 (stereo not drawn)	–	·	23.1µM	–	·	18.4µM
CC12CCC3c4ccccc4CCC3(CO1)C2 (stereo not drawn)	–	–	?	–	–	?
Cc1ccc(CSc2ccc3nnc(-c4ccccn4)n3n2)cc1	–	–	12µM	?	–	16µM
COc1ccc(-c2oc3ccccc3c(=O)c2O)cc1	·	·	–	·	·	–
COc1ccc(/C=C/C(=O)Nc2ccc(Cl)cc2Cl)cc1	?	·	–	–	·	–
CN1CCN(c2nc3ccccc3nc2C(C#N)S(=O)(=O)c2ccccc2)CC1 (stereo not drawn)	?	–	–	–	–	–
Cc1cccc(OC(=O)c2cc(-c3ccc(Cl)cc3)on2)c1C	–	·	–	–	·	–
COC(=O)[C@@]1(Cc2ccc(F)cc2)[C@H]2c3cc(C(=O)N(C)C)n(CCO)c3C[C@H]2CN1C(=O)c1ccccc1	–	–	–	–	–	–
CCCCCc1cc(=O)oc2c(C(CCN3CCCC(C)C3)c3ccc(OC)cc3)c(OC)cc(OC)c12 (stereo not drawn)	?	–	?	–	–	23.1µM
Cc1onc(-c2ccc(Cl)cc2)c1-c1ccnc(SCC(=O)Nc2ccc(C(C)C)cc2)n1	–	–	?	–	–	?
COC(=O)c1c(N2C(=O)[C@H]3[C@@H](C2=O)[C@]2(C(=O)Nc4c(C)cccc42)N2CCC[C@@H]32)sc(C)c1C	?	?	21µM	?	–	10µM
